Reference: PubChem BioAssay (NCI)
“And” between values parts separate entries of the source, which are not always exact repeats. Equal values may be shown once. The panel holds about 83,000 compounds, 20% with a hit somewhere; the sample as a whole holds those more often.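 Note: values are percent growth. 100 is the growth of untreated cells, values between 100 and 0 indicate rising inhibition; between -100 and 0 indicates cell death.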 The source made the active and inactive calls. The calls were made as follows: active = growth percent below 10; inactive = the rest.

Tests used:
Assay in all cases: NCI-60 one-dose screen, 48 h (100 = growth as untreated, 0 = no growth, -100 = all killed)
DU-145 prostate = conditions: 10 µM
K-562 leukemia = conditions: 10 µM
MALME-3M melanoma = conditions: 10 µM
MDA-MB-231 breast = conditions: 10 µM
RXF 393 renal = conditions: 10 µM
SF-268 CNS = conditions: 10 µM
SF-295 CNS = conditions: 10 µM
SF-539 CNS = conditions: 10 µM
UACC-257 melanoma = conditions: 10 µM
M14 melanoma = conditions: 10 µM unless noted

Measured: growth

CC1CCC2(C(=O)O)CCC3(C)C(=CCC4C5(C)CC(O)C(O)C(C)(CO)C5C(O)CC43C)C2C1C (stereo unspecified)
inactive: DU-145 prostate 110% | K-562 leukemia 106% | MALME-3M melanoma 103% | MDA-MB-231 breast 107% | RXF 393 renal 26.2% | SF-268 CNS 111% | SF-295 CNS 112% | SF-539 CNS 99.6% | UACC-257 melanoma 93.7% | M14 melanoma 53.9%

Cc1cc(C)c(N2C(=O)CC(Sc3ccccc3N)C2=O)c(C)c1 (stereo unspecified)
inactive: DU-145 prostate 89.5% | K-562 leukemia 47.4% | MALME-3M melanoma 77.5% | MDA-MB-231 breast 83.1% | RXF 393 renal 84.8% | SF-268 CNS 80.7% | SF-295 CNS 47.5% | SF-539 CNS 88% | UACC-257 melanoma 60.4% | M14 melanoma 60.3%

Nc1nc(N)c2cc(Sc3ccc4ccccc4c3)ccc2n1
active: K-562 leukemia -3.38%
inactive: DU-145 prostate 30.5% | MALME-3M melanoma 53% | MDA-MB-231 breast 40.2% | RXF 393 renal 52.7% | SF-268 CNS 42.1% | SF-539 CNS 33.2% | UACC-257 melanoma 32.9% | M14 melanoma 16.4%

COc1cc(N)ccc1Nc1c2ccccc2nc2ccccc12
inactive: DU-145 prostate 39.7% | MALME-3M melanoma 95.7% | MDA-MB-231 breast 56.4% | RXF 393 renal 95.1% | SF-268 CNS 10.4% | SF-295 CNS 91.5% | M14 melanoma 94.1%
active: K-562 leukemia 1.11%

CCC(=O)Oc1ccc(/C=N/NC(N)=S)nc1
inactive: DU-145 prostate 28.4% | K-562 leukemia 47.3% | MALME-3M melanoma 59% | MDA-MB-231 breast 63.4% | RXF 393 renal 60.5% | SF-268 CNS 25.4% | SF-295 CNS 97.4% | UACC-257 melanoma 68.1%
active: M14 melanoma 9.1%

O=C(O)c1ccccc1.[Ag]
inactive: DU-145 prostate 105% | K-562 leukemia 90.3% | MALME-3M melanoma 119% | MDA-MB-231 breast 89% | RXF 393 renal 106% | SF-268 CNS 97.1% | SF-295 CNS 99.7% | SF-539 CNS 106% | UACC-257 melanoma 93.6% | M14 melanoma 96.4%

ClCCn1c(CCl)nc2ccc(Cl)cc21
inactive: SF-295 CNS 25.3% | UACC-257 melanoma 70.3%
active: DU-145 prostate -59.3% | K-562 leukemia -23.7% | MALME-3M melanoma -64.3% | MDA-MB-231 breast -61.7% | RXF 393 renal -73.9% | SF-268 CNS -69.2% | SF-539 CNS -43.9% | M14 melanoma -83.3%

O=C(CNS(=O)(=O)Cc1ccccc1)NNc1ccccc1
active: K-562 leukemia 9.47%
inactive: DU-145 prostate 67.2% | MALME-3M melanoma 91.3% | RXF 393 renal 120% | SF-268 CNS 60.1% | SF-295 CNS 26.2% | SF-539 CNS 61.4% | UACC-257 melanoma 84.5% | M14 melanoma 31.1%

C=C1N(C)c2ccc(Cl)cc2C1(C)C
inactive: DU-145 prostate 48.9% | K-562 leukemia 13.2% | MALME-3M melanoma 66% | MDA-MB-231 breast 82.7% | SF-268 CNS 77.4% | SF-295 CNS 67.1% | SF-539 CNS 109% | UACC-257 melanoma 60.4% | M14 melanoma 72.2%

O=c1[nH]cc(/C=N\Nc2ccccc2)c(=O)[nH]1
inactive: DU-145 prostate 74.2% | MALME-3M melanoma 84.4% | MDA-MB-231 breast 63.9% | RXF 393 renal 111% | SF-268 CNS 58.5% | SF-295 CNS 45.5% | UACC-257 melanoma 78.4% | M14 melanoma 50.8%
active: K-562 leukemia 8.14%

CN(C)CCNc1cccc2sc3ccc(O)cc3c(=O)c12
active: MALME-3M melanoma 1.1% | SF-295 CNS -12.9%
inactive: DU-145 prostate 43.6% | K-562 leukemia 22.7% | MDA-MB-231 breast 47.2% | RXF 393 renal 60.2% | SF-268 CNS 23.5% | SF-539 CNS 35.9% | M14 melanoma 53.8%

O=C1C=CC(=O)N1c1ccc(N2C(=O)C=CC2=O)cc1
inactive: DU-145 prostate 122% | MALME-3M melanoma 85.7% | MDA-MB-231 breast 115% | SF-268 CNS 112% | SF-295 CNS 109% | SF-539 CNS 87% | UACC-257 melanoma 113% | M14 melanoma 98.3%
active: K-562 leukemia -6.5%

O=C1c2ccccc2CCC1(Br)Br
active: K-562 leukemia -13.5% | MALME-3M melanoma -45.8% | MDA-MB-231 breast -1.14% | M14 melanoma 5.66%
inactive: DU-145 prostate 21.8% | SF-268 CNS 59.3% | SF-295 CNS 105% | SF-539 CNS 16.9% | UACC-257 melanoma 63%

COc1cccc(C(c2cc3c(cc2O)OCO3)N2CCOCC2)c1OC (stereo unspecified)
inactive: DU-145 prostate 109% | K-562 leukemia 95.8% | MALME-3M melanoma 99.2% | MDA-MB-231 breast 97.7% | RXF 393 renal 103% | SF-268 CNS 95.8% | SF-295 CNS 99.7% | SF-539 CNS 96.5% | UACC-257 melanoma 98.4% | M14 melanoma 104%

Cc1cc(N=C2C=CC(=[N+](C)C)C=C2)c(N)cc1N
inactive: DU-145 prostate 104% | K-562 leukemia 57.3% | MALME-3M melanoma 106% | MDA-MB-231 breast 65.2% | RXF 393 renal 96.3% | SF-268 CNS 97.9% | SF-295 CNS 90.8% | SF-539 CNS 89.3% | UACC-257 melanoma 103% | M14 melanoma 107%

O=[N+]([O-])c1cc(S(=O)(=O)Nc2ccccc2)ccc1Cl
inactive: K-562 leukemia 83.9% | MALME-3M melanoma 105% | MDA-MB-231 breast 110% | RXF 393 renal 114% | SF-268 CNS 99.6% | SF-295 CNS 97.2% | SF-539 CNS 102% | UACC-257 melanoma 88% | M14 melanoma 88.7%

O=Nc1ccc(Nc2ccccc2)cc1
inactive: DU-145 prostate 94.9% | K-562 leukemia 13.4% | MALME-3M melanoma 104% | MDA-MB-231 breast 62.5% | RXF 393 renal 86.5% | SF-268 CNS 86% | SF-295 CNS 101% | SF-539 CNS 67.7% | M14 melanoma 89.7%

Cc1cc(Cl)ccc1NC(=O)/C(Cl)=C1/Sc2ccccc2NC1=O
inactive: DU-145 prostate 121% | K-562 leukemia 88.7% | MALME-3M melanoma 109% | MDA-MB-231 breast 80.4% | SF-268 CNS 103% | SF-295 CNS 118% | SF-539 CNS 94% | UACC-257 melanoma 103% | M14 melanoma 83.8%

Cn1c2nc3ccccc3c-2nc2ccccc21
inactive: DU-145 prostate 94.4% and 95.7% | K-562 leukemia 121% and 94.7% | MALME-3M melanoma 116% and 115% | MDA-MB-231 breast 79.9% and 83.8% | RXF 393 renal 91% and 90.7% | SF-268 CNS 97% and 97.7% | SF-295 CNS 96.8% and 107% | SF-539 CNS 92.2% and 77.2% | UACC-257 melanoma 108% and 94.5% | M14 melanoma 108% and 100%

CCC(C)(c1ccc(O)c(C)c1)c1ccc(O)c(C)c1
inactive: DU-145 prostate 110% | K-562 leukemia 106% | MALME-3M melanoma 219% | MDA-MB-231 breast 85% | RXF 393 renal 87.4% | SF-268 CNS 89.7% | SF-295 CNS 87.8% | SF-539 CNS 93.7% | UACC-257 melanoma 107% | M14 melanoma 91.6%

S=C1SCN(CCc2ccccc2)CN1CCc1ccccc1
inactive: DU-145 prostate 93% | K-562 leukemia 55.8% | MALME-3M melanoma 87.3% | MDA-MB-231 breast 99.3% | RXF 393 renal 91.8% | SF-268 CNS 106% | SF-295 CNS 93.4% | SF-539 CNS 115% | UACC-257 melanoma 71.6% | M14 melanoma 120%

O=C1C(Cl)=C(Cl)C(Cl)(Cl)C(Cl)C1(Cl)Cl (stereo unspecified)
inactive: DU-145 prostate 114% | K-562 leukemia 102% | MALME-3M melanoma 99.9% | MDA-MB-231 breast 96.2% | RXF 393 renal 116% | SF-268 CNS 108% | SF-295 CNS 94.5% | SF-539 CNS 96.2% | UACC-257 melanoma 110% | M14 melanoma 103%

N#CC(=C1C=CC(=NO)C=C1)c1ccccc1
inactive: K-562 leukemia 11.9% | MALME-3M melanoma 59.1% | SF-295 CNS 19.6% | UACC-257 melanoma 65.6%
active: DU-145 prostate -66.7% | MDA-MB-231 breast -4.14% | SF-268 CNS -24% | SF-539 CNS -58.7% | M14 melanoma -36.5%
